Out of some 5,500 compounds screened, about 2,000 (36%) were called active. Roughly 18% stayed inconclusive and do not appear here. Cut-off read from the data, not from the text of the source: active = normalized growth mostly below about 0.91 (no sharp cut-off); inconclusive = no clear call, values can overlap the other calls; inactive = mostly above about 0.92. The list shows a part of the results.
Assay: chemical genetic growth profiling, strain panel (AID 1159580);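 note: tested at 20 µM; growth read once vehicle control cultures reached saturation at 30 °C; 1 = growth at the plate median or of vehicle wells; lower values mean less growth of the strain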
Conditions: S. cerevisiae deletion strains, growth OD
[1] = locus YAR019C, strain CDC15, active compounds read low
[2] = locus YBL105C, strain PKC1, active compounds read low
[3] = locus YBR135W, strain CKS1, active compounds read low
[4] = locus YBR136W, strain MEC1, active compounds read low
[5] = locus YBR160W, strain CDC28, active compounds read low
[6] = locus YDL017W, strain CDC7, active compounds read low
[7] = locus YDL028C, strain MPS1, active compounds read low
[8] = locus YDL101C, strain DUN1, active compounds read low
[9] = locus YDL108W, strain KIN28, active compounds read low
[10] = locus YDL132W, strain cdc53, active compounds read low
[11] = locus YDL214C, strain PRR2, active compounds read low
[12] = locus YDR052C, strain DBF4, active compounds read low
[13] = locus YDR054C, strain cdc34, active compounds read low
[14] = locus YDR226W, strain ADK1, active compounds read low
[15] = locus YDR477W, strain SNF1, active compounds read low
[16] = locus YER123W, strain YCK3, active compounds read low
[17] = locus YER133W, strain GLC7, active compounds read low
[18] = locus YFL009W, strain cdc4, active compounds read low
[19] = locus YFL029C, strain CAK1, active compounds read low
[20] = locus YFR003C, strain YPI1, active compounds read low
[21] = locus YFR019W, strain FAB1, active compounds read low
[22] = locus YFR028C, strain CDC14, active compounds read low
[23] = locus YGR040W, strain KSS1, active compounds read low
[24] = locus YGR052W, strain FMP48, active compounds read low
[25] = locus YGR092W, strain DBF2, active compounds read low
[26] = locus YHR030C, strain SLT2, active compounds read low
[27] = locus YHR079C, strain IRE1, active compounds read low
[28] = locus YHR082C, strain KSP1, active compounds read low
[29] = locus YHR205W, strain SCH9, active compounds read low
[30] = locus YIL147C, strain SLN1, active compounds read low
[31] = locus YJL095W, strain BCK1, active compounds read low
[32] = locus YJL128C, strain PBS2, active compounds read low
[33] = locus YJL157C, strain FAR1, active compounds read low
[34] = locus YJR016C, strain ILV3, active compounds read low
[35] = locus YJR066W, strain TOR1 (second series), active compounds read low
[36] = locus YJR066W, strain TOR1, active compounds read low
[37] = locus YKL048C, strain ELM1, active compounds read low
[38] = locus YKL067W, strain YNK1, active compounds read low
[39] = locus YKL101W, strain HSL1, active compounds read low
[40] = locus YKL193C, strain SDS22, active compounds read low
[41] = locus YKL203C, strain TOR2, active compounds read low
[42] = locus YLR113W, strain HOG1, active compounds read low
[43] = locus YLR133W, strain CKI1, active compounds read low
[44] = locus YLR403W, strain SFP1, active compounds read low
[45] = locus YML070W, strain DAK1, active compounds read low
[46] = locus YMR001C, strain CDC5, active compounds read low
[47] = locus YMR205C, strain PFK2 (second series), active compounds read low
[48] = locus YMR277W, strain FCP1, active compounds read low
[49] = locus YNL006W, strain LST8, active compounds read low
[50] = locus YNL020C, strain ARK1, active compounds read low
[51] = locus YNL161W, strain CBK1, active compounds read low
[52] = locus YNL183C, strain NPR1, active compounds read low
[53] = locus YNL207W, strain RIO2, active compounds read low
[54] = locus YNL222W, strain SSU72, active compounds read low
[55] = locus YNL307C, strain MCK1 (second series), active compounds read low
[56] = locus YOL078W, strain AVO1, active compounds read low
[57] = locus YOL136C, strain PFK27, active compounds read low
[58] = locus YOR061W, strain CKA2, active compounds read low
[59] = locus YOR119C, strain RIO1, active compounds read low
[60] = locus YOR231W, strain MKK1, active compounds read low
[61] = locus YOR329C, strain SCD5, active compounds read low
[62] = locus YPL031C, strain PHO85, active compounds read low
[63] = locus YPL153C, strain RAD53, active compounds read low
[64] = locus YPL204W, strain HRR25, active compounds read low
[65] = locus YPL209C, strain IPL1, active compounds read low
[66] = locus YPL256C, strain CLN2, active compounds read low
[67] = locus YPR025C, strain CCL1, active compounds read low
[68] = locus YPR106W, strain ISR1, active compounds read low
[69] = locus YPR111W, strain DBF20, active compounds read low
[70] = strain NNK1, active compounds read low
[71] = strain TSCII, active compounds read low

Measured: normalized growth

O=C(NNc1ccc(F)cc1F)c1sccc1Cl
active: [42] 0.858
inactive: [1] 0.974 | [2] 0.96 | [3] 0.978 | [4] 0.971 | [5] 0.971 | [6] 0.968 | [7] 0.975 | [8] 0.961 | [9] 0.977 | [10] 0.969 | [11] 0.924 | [12] 0.971 | [13] 0.957 | [14] 0.968 | [15] 0.927 | [16] 0.841 | [17] 0.952 | [18] 0.975 | [19] 0.962 | [20] 0.978 | [21] 0.916 | [22] 0.977 | [23] 0.912 | [24] 1 | [25] 0.879 | [26] 0.903 | [27] 0.96 | [28] 0.987 | [29] 0.925 | [30] 0.968 | [31] 0.939 | [32] 0.967 | [33] 0.926 | [34] 0.976 | [35] 0.86 | [36] 1.01 | [37] 0.927 | [38] 0.952 | [39] 0.913 | [40] 0.976 | [41] 0.985 | [43] 0.926 | [44] 0.917 | [45] 0.904 | [46] 0.974 | [47] 0.963 | [48] 0.984 | [49] 0.989 | [50] 0.939 | [51] 0.974 | [52] 0.956 | [53] 0.975 | [54] 0.975 | [55] 0.858 | [56] 0.968 | [57] 0.908 | [58] 0.83 | [59] 0.994 | [60] 0.914 | [61] 0.97 | [62] 0.944 | [63] 0.92 | [64] 0.914 | [65] 0.967 | [66] 0.894 | [67] 0.978 | [68] 0.957 | [69] 0.953 | [70] 0.967 | [71] 0.97

Cc1cc(Cl)ccc1NNC(=O)c1sccc1Br
inactive: [1] 0.928 | [2] 0.925 | [3] 0.927 | [4] 0.921 | [5] 0.918 | [6] 0.928 | [7] 0.929 | [8] 0.917 | [9] 0.932 | [10] 0.918 | [11] 0.872 | [12] 0.931 | [13] 0.908 | [14] 0.922 | [15] 0.871 | [16] 0.81 | [17] 0.851 | [18] 0.925 | [19] 0.921 | [20] 0.924 | [21] 0.895 | [22] 0.924 | [23] 0.844 | [24] 0.908 | [25] 0.784 | [27] 0.862 | [28] 0.879 | [29] 0.844 | [30] 0.928 | [31] 0.714 | [32] 0.895 | [33] 0.85 | [34] 0.935 | [35] 0.862 | [36] 0.886 | [37] 0.896 | [38] 0.873 | [39] 0.872 | [40] 0.92 | [41] 0.921 | [43] 0.849 | [44] 0.838 | [45] 0.842 | [46] 0.918 | [47] 0.87 | [48] 0.921 | [49] 0.925 | [50] 0.862 | [51] 0.923 | [52] 0.851 | [53] 0.906 | [54] 0.925 | [55] 0.785 | [56] 0.916 | [57] 0.825 | [58] 0.868 | [59] 0.92 | [60] 0.824 | [61] 0.913 | [62] 0.867 | [63] 0.855 | [64] 0.838 | [65] 0.911 | [67] 0.925 | [68] 0.912 | [69] 0.919 | [70] 0.915 | [71] 0.92
active: [26] 0.489 | [42] 0.715 | [66] 0.793

Cc1ccc(NNC(=O)c2cccs2)cc1Cl
inactive: [1] 0.969 | [2] 0.969 | [3] 0.971 | [4] 0.974 | [5] 0.957 | [6] 0.979 | [7] 0.972 | [8] 0.968 | [9] 0.967 | [10] 0.975 | [11] 0.964 | [12] 0.976 | [13] 0.966 | [14] 0.96 | [15] 0.974 | [16] 0.897 | [17] 0.966 | [18] 0.976 | [19] 0.966 | [20] 0.976 | [21] 0.958 | [22] 0.964 | [23] 0.963 | [24] 1.01 | [25] 0.824 | [26] 0.943 | [27] 0.97 | [28] 1.03 | [29] 0.964 | [30] 0.98 | [31] 0.984 | [32] 0.963 | [33] 0.952 | [34] 0.975 | [35] 0.925 | [36] 1.03 | [37] 0.945 | [38] 0.953 | [39] 0.963 | [40] 0.968 | [41] 1.03 | [42] 0.876 | [43] 0.968 | [44] 0.929 | [45] 0.918 | [46] 0.979 | [47] 0.961 | [48] 0.974 | [49] 0.975 | [50] 0.963 | [51] 0.966 | [52] 0.979 | [53] 0.976 | [54] 0.961 | [55] 0.922 | [56] 0.972 | [57] 0.943 | [58] 0.894 | [59] 1.02 | [60] 0.914 | [61] 0.978 | [62] 0.964 | [63] 0.949 | [64] 0.959 | [65] 0.967 | [66] 0.948 | [67] 0.969 | [68] 0.973 | [69] 0.962 | [70] 0.991 | [71] 0.972

Reference: PubChem BioAssay AID1159580 (chemical genetic matrix, 2015)
